Results: PubChem BioAssay AID434982 (The Scripps Research Institute Molecular Screening Center, 2010)
About 60 (0.4%) of roughly 15,000 compounds were called active. No stated cut-off is given here; in the data, active means activation above about 2.2%; inactive means the rest. Only a selection was taken, and actives are over-represented in it overall.

Assay: activates NOTCH signaling in reporter cells (AID 434982)
Settings: NOTCH signaling luciferase reporter cells, luminescence; at 2.5 µM; active compounds read high

| SMILES | activation |
| --- | --- |
| N#CCN1CCN(c2cccc(Cl)c2)CC1 | 0.33% (inactive) |
| CN(C)CC1CCCCC1=O (stereo not given) | 0.24% (inactive) |
| O=C1/C(=C\c2ccc3c(c2)OCO3)N2CCC1CC2 | 3.83% (active) |
| CNC(=O)O/N=C(\N)Cc1csc2ccc(Cl)cc12 | 0.88% (inactive) |
| Cc1ccc(Oc2c(C)nc(-c3ccccc3)nc2OC(=O)N(C)C)cc1 | 0.1% (inactive) |
